In PubChem BioAssay (Tox21) one finds Potency, outcome and activity change, positive = activation data, which are given here for seven molecules.

Assay [1] is described as follows: qHTS assay to identify small molecule antagonists of the constitutive androstane receptor (CAR) signaling pathway - cell viability counter screen (AID 1224837). Also: nearly all actives have a fitted effect of over 45% in size. A digest of the protocol:
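Counter screen run in HepG2-CYP2B6-hCAR cells: 4 hr settle, compound titration (15 concentrations) with 50 nM CITCO, 23 hr at 37 C/5% CO2, CellTiter-Fluor fluorescence.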

For assay [2], the target named is Nuclear receptor subfamily 1 group I member 3 (Homo sapiens) (UniProt Q14994). The assay can be described thus: qHTS assay to identify small molecule antagonists of the constitutive androstane receptor (CAR) signaling pathway (AID 1224838). Also: nearly all actives have a fitted effect of over 40% in size. A digest of the protocol:
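Cell line: HepG2 double-stable for hCAR and CYP2B6-2.2kb reporter. Agonist: CITCO, 50 nM final. Compounds: 15 concentrations, 24 h, 37 C. Detection: ONE-Glo luminescence.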
On the technique in general: Quantitative high-throughput screening tests each substance at several concentrations.

For assay [3] the target is unchanged. The assay can be described thus: qHTS assay to identify small molecule agonists of the constitutive androstane receptor (CAR) signaling pathway (AID 1224839). Also: nearly all actives have a fitted effect of over 15% in size. Also: potency is read from the fitted curve at half-maximal effect.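 As to activation: HepG2 cells stably carrying human CAR and a CYP2B6 luciferase reporter.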 The gist of the method:
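HepG2 cells stably expressing hCAR and a CYP2B6-2.2kb luciferase reporter were treated with compounds at 15 concentrations plus 0.75 uM PK11195 (final) for 24 h at 37 C; luminescence was read after ONE-Glo addition.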

A short description of assay [4]: qHTS assay to identify small molecule antagonists of the estrogen related receptor signaling pathway with the pleiotropic PPARgamma coactivator (PGC) from Tox21 10K library - cell viability counter screen (AID 1224840; active = well fitted cell-killing curve with a large enough effect in the repeat runs, not every such curve was filed as active; also: nearly all actives have a fitted effect of over 40% in size). A digest of the protocol:
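Following seeding of 2,000 PGC/ERR cells/well and 6 hours' incubation, test compounds were delivered in DMSO. The plates then sat 17.5 hours at 37 C before a fluorogenic live-cell protease reagent (CellTiter-Fluor) was read after 30 min.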

Assay [5] can be described thus: qHTS assay to identify small molecule antagonists of the estrogen related receptor signaling pathway with the pleiotropic PPARgamma coactivator (PGC) from Tox21 10K library (AID 1224841; call rule not given here; also: actives are mostly falling curves and most rising ones were filed inactive; nearly all actives have a fitted effect of over 50% in size; also: potency is read from the fitted curve at half-maximal effect). The gist of the method: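 qHTS antagonist format: PGC/ERR cells, 2k/well, compound in DMSO by pin transfer after 6 h attachment, 18 h treatment at 37 C, One-Glo luminescence read at 30 min.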

A short description of assay [6]: qHTS assay to identify small molecule agonists of the estrogen related receptor signaling pathway with the pleiotropic PPARgamma coactivator (PGC) from Tox21 10K library (AID 1224842). Also: nearly all actives have a fitted effect of over 15% in size. The gist of the method: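 PGC/ERR reporter cell line, 2,000 cells per well, incubated 6 h at 37 C before 23 nL compound in DMSO was added. After 18 h at 37 C, One-Glo luminescence read following 30 min at room temperature.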

The target in assay [7] is Thyrotropin receptor (Homo sapiens) (UniProt P16473). The experiment in a line: qHTS assay to identify small molecule agonists of the thyroid stimulating hormone receptor (TSHR) signaling pathway (AID 1224843; calls by dose curve; also: nearly all actives have a fitted effect of over 45% in size). A digest of the protocol: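 Steps: seed 800 TSHR-HEK293 cells per well; add test compound and hold 30 min at ambient temperature; dispense cAMP-d2 then anti-cAMP cryptate; incubate 1 h at ambient; measure fluorescence intensity.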

Assay [8] is described as follows: qHTS assay to identify small molecule agonists of the hypoxia (HIF-1) signaling pathway - cell viability counter screen (AID 1224844; calls by dose curve; also: nearly all actives have a fitted effect of over 50% in size). A digest of the protocol:
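Cells (HRE-bla ME-180, 2,000 per well) sat 5 hrs at 37C, got compound for 17 hrs, were read for CCF4-AM FRET, and were finally lysed with CellTiter-Glo for a 30 min room-temperature luminescence read.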

The nature of assay [9]: qHTS assay to identify small molecule agonists of H2AX (AID 1224845; active = well fitted activation curve with a large enough effect in the signal ratio in the repeat runs, not every such curve was filed as active; the % refers to the signal ratio). A digest of the protocol: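 Wild-type CHO-K1 cells, plated overnight, exposed 3hr at 37C to 15 concentrations (0.76% DMSO final). Lysed, then HTRF anti-pH2AX (S139) cryptate and anti-H2AX-d2 antibodies, 24 hr room temperature; 665/620 nm emission read.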
Assay [10] in a line: qHTS assay to identify small molecule agonists of the hypoxia (HIF-1) signaling pathway (AID 1224846; active = well fitted activation curve with a large enough effect in the signal ratio in the repeat runs, not every such curve was filed as active; the % refers to the signal ratio). The gist of the method: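 A low-serum medium (0.5% dialyzed FBS) holding 2,000 HRE-bla ME-180 cells per well is preincubated for 5 hrs, dosed with compounds by pintool, and kept a further 17 hrs at 37C, 5% CO2 before CCF4-AM FRET detection of beta-lactamase.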
A short description of assay [11]: qHTS assay to identify small molecule agonists of H2AX - cell viability counter screen (AID 1224847; calls by dose curve; also: top concentration of the series differs between compounds; nearly all actives have a fitted effect of over 30% in size). The gist of the method:
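Wild-type CHO-K1 cells (10% FBS medium) were plated overnight at 37C, exposed to compounds at 15 concentrations for 3 hr at 37C (0.76% DMSO final), and viability was read as CellTiter-Glo luminescence after 30 min at room temperature.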

Assay [12] is described as follows: qHTS assay to identify small molecule antagonists of the estrogen related receptor (ERR) signaling pathway from Tox21 library (AID 1224848). Also: nearly all actives have a fitted effect of over 50% in size. Also: potency is read from the fitted curve at half-maximal effect. A digest of the protocol:
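Luminescent reporter read-out (ONE-Glo) from NTP's ERR cell line after 18 h treatment at 37 C with DMSO-dissolved Tox21 compounds; cells pre-plated 6 h beforehand at 2,000 per well.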

A short description of assay [13]: qHTS assay to identify small molecule agonists of the estrogen related receptor (ERR) signaling pathway from Tox21 library (AID 1224849; calls by dose curve; also: nearly all actives have a fitted effect of over 15% in size). As to conditions: ERR reporter cell line, ONE-Glo luciferase, 18 h. The gist of the method:
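Screening used an NTP-provided ERR luciferase cell line. Compounds in DMSO were added 6 h after seeding and left 18 h at 37 C before a 30 min ONE-Glo step and luminescence reading.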

The nature of assay [14]: qHTS RealTime-Glo MT Cell Viability Assay in HepG2 cells - 24 hour (AID 1224867). Also: nearly all actives have a fitted effect of over 50% in size. The gist of the method: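 Cells + NanoLuc/prosubstrate dispensed (600 cells/well) → 5 h at 37 C/5% CO2 → compounds in DMSO transferred → 40 h incubation at 37 C, luminescence read at 0, 8, 16, 24, 32, 40 h.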
Assay [15] can be described thus: qHTS RealTime-Glo MT Cell Viability Assay in HEK293 cells - 32 hour (AID 1224868). Also: nearly all actives have a fitted effect of over 50% in size. Also: potency is read from the fitted curve at half-maximal effect. A digest of the protocol: (§1)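 Tox21 10K qHTS, HEK293, 600 cells/well, RealTime-Glo reagent co-dispensed with cells; 5 h preincubation, compound by pintool, 37 C, luminescence at 0–40 h.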
A short description of assay [16]: A CellTox Green Cytotoxicity Assay to monitor cytotoxicity in HEK293 cells - 0 hour (AID 1224869). Also: nearly all actives have a fitted effect of over 50% in size. A digest of the protocol: (§2)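 Fluorescence intensity, read at 0, 8, 16, 24, 32 and 40 h of compound treatment, reflected dye binding to DNA of dead HEK293 cells; compounds (23 nL, DMSO) were added 5 h after plating cells with reagent.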
Assay [17] in a line: qHTS RealTime-Glo MT Cell Viability Assay in HepG2 cells - 40 hour (AID 1224870). Also: nearly all actives have a fitted effect of over 50% in size. The gist of the method:
(§3)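 HepG2 cells (600/well) mixed with RealTime-Glo MT reagent, settled 5 h at 37 C/5% CO2 before compound addition. Nonlytic NanoLuc luminescence from viable-cell prosubstrate reduction read repeatedly during 40 h treatment at 37 C.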

The nature of assay [18]: A CellTox Green Cytotoxicity Assay to monitor cytotoxicity in HEK293 cells - 40 hour (AID 1224871). Also: nearly all actives have a fitted effect of over 45% in size. The gist of the method: as §2
Assay [19] can be described thus: qHTS RealTime-Glo MT Cell Viability Assay in HEK293 cells - 16 hour (AID 1224872). The gist of the method: as §1
A short description of assay [20]: qHTS RealTime-Glo MT Cell Viability Assay in HepG2 cells - 8 hour (AID 1224873). Also: nearly all actives have a fitted effect of over 55% in size. The gist of the method: as §3

Molecules are shown by their SMILES. Several values for one entry are separate records, joined by “and”; a condition that tells them apart may be missing. Equal entries are not always repeated. Inconclusive results are not listed. More than one record can exist for a structure, and the calls need not agree. Activity calls are given as the source filed them. Unless noted, calls follow the shape of the dose curve; as a rule, active = well fitted curve in the direction sought with a large enough effect in the repeat runs; inconclusive = weak or mixed curves; inactive = no such curve, though single readings can be large; an effect the other way counts as inactive or inconclusive.
% is scaled to controls: 0 for no effect and ±100 for the full control effect.

Sequence of Nuclear receptor subfamily 1 group I member 3 (Homo sapiens) (Q14994 whole entry, looked up): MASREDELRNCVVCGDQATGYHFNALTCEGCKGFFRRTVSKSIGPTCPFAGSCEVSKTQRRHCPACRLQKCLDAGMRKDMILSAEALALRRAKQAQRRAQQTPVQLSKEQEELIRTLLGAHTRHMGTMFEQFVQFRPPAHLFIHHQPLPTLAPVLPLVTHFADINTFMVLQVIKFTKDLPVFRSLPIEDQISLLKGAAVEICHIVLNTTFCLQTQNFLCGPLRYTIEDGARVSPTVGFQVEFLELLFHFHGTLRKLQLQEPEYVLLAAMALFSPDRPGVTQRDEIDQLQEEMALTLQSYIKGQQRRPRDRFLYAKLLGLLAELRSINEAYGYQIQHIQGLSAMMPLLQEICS
Sequence of Thyrotropin receptor (Homo sapiens) (P16473 whole entry, looked up): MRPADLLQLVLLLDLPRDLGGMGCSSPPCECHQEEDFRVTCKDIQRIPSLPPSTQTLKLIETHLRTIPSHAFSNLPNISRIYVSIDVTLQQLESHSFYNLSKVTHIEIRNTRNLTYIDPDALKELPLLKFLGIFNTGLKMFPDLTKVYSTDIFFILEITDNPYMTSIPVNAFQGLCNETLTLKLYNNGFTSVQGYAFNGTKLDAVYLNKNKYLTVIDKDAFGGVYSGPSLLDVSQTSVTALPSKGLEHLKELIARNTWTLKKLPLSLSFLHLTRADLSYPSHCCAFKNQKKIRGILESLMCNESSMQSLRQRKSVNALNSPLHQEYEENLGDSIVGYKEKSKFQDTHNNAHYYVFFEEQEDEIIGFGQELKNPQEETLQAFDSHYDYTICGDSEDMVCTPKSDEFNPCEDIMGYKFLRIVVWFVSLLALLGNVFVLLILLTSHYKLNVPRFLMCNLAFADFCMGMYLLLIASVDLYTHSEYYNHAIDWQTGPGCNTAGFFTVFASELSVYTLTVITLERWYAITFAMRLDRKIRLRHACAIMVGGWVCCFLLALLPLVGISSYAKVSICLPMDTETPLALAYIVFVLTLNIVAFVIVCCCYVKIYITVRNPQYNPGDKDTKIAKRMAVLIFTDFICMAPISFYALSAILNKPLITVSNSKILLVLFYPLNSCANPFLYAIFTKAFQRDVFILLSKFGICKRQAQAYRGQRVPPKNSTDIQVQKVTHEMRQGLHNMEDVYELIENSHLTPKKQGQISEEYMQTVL

Turning to `CC(C)(C)OOC(C)(C)C`, the Potency entry in assay [1], in [2], in [3], in [4], in [5] and in [7] was “inactive” in each case. For the same molecule, the Potency entry in [8], in assay [9], in assay [11], in assay [12], in [15] and in assay [16] was “inactive” throughout. In addition, the Potency entry in [18] is “inactive”. Moreover, the molecule was classed as inactive in [6], in [10], in assay [14], in assay [17], in assay [19] and in [20]. For the same molecule, the activity change, positive = activation in assay [13] (at 42.5 µM (top of the series)) was 6.85% (inactive); in assay [13] (at 92.4 µM (top of the series)), -1.09% (inactive).
As to `CC(C)(C)C(O)(CCc1ccc(Cl)cc1)Cn1cncn1` (stereo not given), the Potency entry in assay [1], in assay [2], in assay [3], in assay [4], in assay [8] and in [9] was “inactive” throughout. Besides, the Potency result in assay [16] and in assay [18] was “inactive” each time. The Potency is 55.1 µM (active) in assay [5]; 61.9 µM (active) and 61.1 µM (active) in [12]; 49.6 µM (active) and 49 µM (active) in assay [15]. Further, the molecule was called inactive in assay [6], in [10], in assay [14], in assay [17] and in assay [20]. Further, the activity change, positive = activation in assay [13] (at 92.4 µM (top of the series)) is -48.6% (inactive) and -40.4% (inactive).
In the case of `Clc1cccc(Cl)c1Cl`, the Potency entry in assay [1], in [2], in [3], in [4], in assay [5] and in assay [7] was “inactive” throughout. Further, the Potency result in assay [8], in assay [9], in assay [11], in assay [12], in [15] and in [16] was “inactive” throughout. In addition, the Potency entry in assay [18] is “inactive”. The molecule was classed as inactive in [6], in [10], in assay [14], in assay [17], in [19] and in assay [20]. In [13] (at 92.4 µM (top of the series)), the activity change, positive = activation was 0.683% (inactive).
Turning to `CCCCOC(=O)c1ccccc1C(=O)OCCCC`, the Potency entry in [1], in assay [2], in assay [3], in [4], in assay [5] and in assay [8] was “inactive” throughout. Also, the Potency entry in assay [9], in assay [11], in assay [12], in assay [15], in assay [16] and in assay [18] was “inactive” each time. Further, the call in assay [6], in [10], in [14], in [19] and in assay [20] was inactive. In assay [13] (at 92.4 µM (top of the series)), the activity change, positive = activation was -4.86% (inactive) and -5.73% (inactive).
For `[O-][Cl+2]([O-])O`, the Potency result in [1], in assay [2], in [3], in assay [4], in assay [7] and in [8] was “inactive” throughout. Further, the Potency entry in assay [9], in [11], in assay [15], in [16] and in assay [18] was “inactive” in each case. Moreover, the call in [10], in assay [14], in [19] and in assay [20] was inactive.
In the case of `CCOP(=S)(OCC)Oc1cnc2ccccc2n1`, the Potency entry in [1], in [2], in [4], in [7], in assay [8] and in [9] was “inactive” throughout. For the same molecule, the Potency result in assay [11], in [15], in [16] and in assay [18] was “inactive” throughout. Besides, in assay [3], the Potency entry was “inactive and 30.6 µM (active)”. In addition, the molecule was classed as inactive in [10], in [14], in assay [19] and in assay [20].
As to `CC(C)NC(=O)N1CC(=O)N(c2cc(Cl)cc(Cl)c2)C1=O`, the Potency result in assay [1], in assay [2], in assay [3], in assay [4], in assay [7] and in assay [8] was “inactive” throughout. Further, the Potency result in [9], in [11], in assay [12], in assay [16] and in assay [18] was “inactive” in each case. Besides, the Potency in assay [5] is 30.6 µM (active) and inactive. Besides, the call in assay [6], in assay [10], in assay [14], in assay [17], in [19] and in assay [20] was inactive. Besides, the activity change, positive = activation in assay [13] (at 92.4 µM (top of the series)) is -27.3% (inactive) and -5.72% (inactive).
